O=C(c1ccc(-c2cc(-c3c[nH]nc3-c3ccccn3)ccn2)cc1)N1CCCC1 [GW792479]
Kd (PRKCI): > 10000 nM

NC(=O)c1sc(-n2cnc3ccccc32)cc1OCc1ccccc1F [GSK1024306]
Kd (PLK1): 9.6 nM | Kd (PLK2): 25 nM | Kd (PLK3): 52 nM

Cl.Cl.c1ccc(-c2cc3ccncc3cc2OC2CCNCC2)cc1 [GSK1122999]
Kd (PRKCE): 640 nM | Kd (PRKCH): 390 nM

COc1cc2ncnc(Nc3ccc(OCc4ccccc4Br)c(Cl)c3)c2cc1OC.Cl [GI261590]
Kd (PKN1): > 10000 nM | Kd (PRKCQ): > 10000 nM

Cc1cccc(-c2nc(Nc3ccc4[nH]nnc4c3)c3ccccc3n2)n1 [GW867587]
Kd (PRKD1): 61 nM | Kd (PRKD2): 83 nM

Fc1cccc(COc2ccc(Nc3ncnc4sc(-c5ccc[nH]5)cc34)cc2Cl)c1 [GW707818]
Kd (PRKCH): > 10000 nM
